Measurements from the supplement of paper PMC9694430.

What was measured:
Test in all cases: thermal shift delta Tm vs DMSO control; higher = stronger stabilization (binding)
Settings in all cases: 12.5 µM; protein concentration 2 µM
[1] = test system: LOC_OS02G45750-cb003
How it was run: (§1)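 Heating from 25°C to 95°C at 0.05°C/s, fluorescence was recorded for 19.5 μl wells of 2 μM E. coli-expressed, purified rice kinase domain in 100 mM potassium phosphate pH 7.5, 150 mM NaCl, 10% glycerol and 5 × SYPRO Orange with compound in DMSO. Boltzmann fits gave melting temperatures for this differential scanning fluorimetry assay. The shift reported is the mean of three replicates against the DMSO-only protein.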

[2] = test system: LOC_OS02G54510-cb004
How it was run: as §1

[3] = test system: LOC_OS03G04050-cb001
How it was run: as §1

[4] = test system: LOC_OS03G12390-cb001
How it was run: as §1

[5] = test system: LOC_OS03G27990-cb004
How it was run: as §1

[6] = test system: LOC_OS03G50450-cb001
How it was run: as §1

[7] = test system: LOC_OS03G50810-cb003
How it was run: as §1

[8] = test system: LOC_OS04G35114-cb001
How it was run: as §1

[9] = test system: T1, LOC_OS04G38480-cb003
T1 sequence (whole entry): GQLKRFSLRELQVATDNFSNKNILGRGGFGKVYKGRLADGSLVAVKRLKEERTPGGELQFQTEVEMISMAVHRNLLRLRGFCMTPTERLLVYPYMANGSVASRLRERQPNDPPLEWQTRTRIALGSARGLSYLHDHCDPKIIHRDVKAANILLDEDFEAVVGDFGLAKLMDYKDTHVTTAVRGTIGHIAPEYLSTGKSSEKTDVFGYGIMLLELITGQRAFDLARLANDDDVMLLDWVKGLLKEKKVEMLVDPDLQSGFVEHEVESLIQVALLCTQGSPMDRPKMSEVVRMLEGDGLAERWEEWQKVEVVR
How it was run: as §1

[10] = test system: T2, LOC_OS04G41100-cb001
T2 sequence (whole entry): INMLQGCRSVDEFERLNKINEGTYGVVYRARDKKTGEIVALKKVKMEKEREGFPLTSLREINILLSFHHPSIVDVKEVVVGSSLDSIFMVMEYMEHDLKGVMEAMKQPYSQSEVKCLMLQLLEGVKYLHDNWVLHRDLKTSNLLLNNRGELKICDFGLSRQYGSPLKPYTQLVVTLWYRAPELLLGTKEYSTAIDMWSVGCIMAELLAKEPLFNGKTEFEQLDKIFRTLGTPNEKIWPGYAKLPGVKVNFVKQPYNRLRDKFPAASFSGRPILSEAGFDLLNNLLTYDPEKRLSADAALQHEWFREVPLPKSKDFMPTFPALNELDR
How it was run: as §1

[11] = test system: LOC_OS04G57630-cb004
How it was run: as §1

[12] = test system: LOC_OS05G07850-cb002
How it was run: as §1

[13] = test system: LOC_OS05G16824-cb004
How it was run: as §1

[14] = test system: LOC_OS05G28520-cb001
How it was run: as §1

[15] = test system: LOC_OS05G30820-cb001
How it was run: as §1

[16] = test system: LOC_OS05G43570-cb004
How it was run: as §1

[17] = test system: LOC_OS06G16330-cb003
Chain of LOC_OS06G16330-cb003 (as listed by the source): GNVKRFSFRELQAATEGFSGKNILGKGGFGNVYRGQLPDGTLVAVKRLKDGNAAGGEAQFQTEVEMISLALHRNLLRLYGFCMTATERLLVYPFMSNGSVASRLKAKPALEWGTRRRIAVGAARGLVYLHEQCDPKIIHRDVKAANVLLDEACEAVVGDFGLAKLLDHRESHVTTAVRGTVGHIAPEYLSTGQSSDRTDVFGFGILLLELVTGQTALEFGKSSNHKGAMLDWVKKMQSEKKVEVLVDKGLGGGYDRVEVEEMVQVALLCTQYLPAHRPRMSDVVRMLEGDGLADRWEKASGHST
How it was run: as §1

[18] = test system: T3, LOC_OS06G22820-cb001
T3 sequence (whole entry): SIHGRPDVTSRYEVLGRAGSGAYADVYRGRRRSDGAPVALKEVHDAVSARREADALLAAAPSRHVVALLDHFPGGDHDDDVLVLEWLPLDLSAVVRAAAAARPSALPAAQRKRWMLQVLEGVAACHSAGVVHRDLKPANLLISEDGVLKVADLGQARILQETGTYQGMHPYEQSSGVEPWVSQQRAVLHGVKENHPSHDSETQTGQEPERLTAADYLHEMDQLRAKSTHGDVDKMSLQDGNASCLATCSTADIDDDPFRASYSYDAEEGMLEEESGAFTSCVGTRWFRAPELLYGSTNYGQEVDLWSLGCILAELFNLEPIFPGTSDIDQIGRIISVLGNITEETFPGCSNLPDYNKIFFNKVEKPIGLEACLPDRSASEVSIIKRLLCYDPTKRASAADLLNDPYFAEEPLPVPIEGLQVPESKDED
How it was run: as §1

[19] = test system: LOC_OS07G06570-cb004
How it was run: as §1

[20] = test system: LOC_OS07G07230-cb001
How it was run: as §1
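Also: purified Escherichia coli-expressed rice kinase domain construct.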

Row | SMILES | thermal shift delta Tm [1] [°C] | thermal shift delta Tm [2] [°C] | thermal shift delta Tm [3] [°C] | thermal shift delta Tm [4] [°C] | thermal shift delta Tm [5] [°C] | thermal shift delta Tm [6] [°C] | thermal shift delta Tm [7] [°C] | thermal shift delta Tm [8] [°C] | thermal shift delta Tm [9] [°C] | thermal shift delta Tm [10] [°C] | thermal shift delta Tm [11] [°C] | thermal shift delta Tm [12] [°C] | thermal shift delta Tm [13] [°C] | thermal shift delta Tm [14] [°C] | thermal shift delta Tm [15] [°C] | thermal shift delta Tm [16] [°C] | thermal shift delta Tm [17] [°C] | thermal shift delta Tm [18] [°C] | thermal shift delta Tm [19] [°C] | thermal shift delta Tm [20] [°C]
1 | COc1nccc(-c2c(-c3ccc(F)cc3)ncn2C2CCC(O)CC2)n1 (stereo unspecified) | 0.57 | -0.06 | 0.08 | 0.08 | 0.19 | 0.52 | 0.48 | 0.56 | 1.13 | 0.51 | 0.18 | -0.01 | 1.52 | 0.58 | 0.26 | 0.65 | 0.57 | 0.43 | 0.69 | -0.08
2 | N#Cc1c(NC(=O)c2cccc3ccccc23)sc2c1CCCC2 [JNK Inhibitor IX] | 0.59 | -0.12 | 0.41 | -0.14 | 0.23 | 0.19 | 0.38 | 0.53 | 1.73 | 0.46 | 0.22 | 0.04 | -1.1 | 0.77 | 0.43 | 0.27 | -0.09 | 0.6 | 0.83 | 0.4
3 | O=C(c1ccc(/C=C/c2n[nH]c3ccccc23)cc1)N1CCNCC1 | 14 | 0.61 | 0.27 | 6.79 | 6 | 4.25 | 4.42 | 8.77 | 2.61 | 0.96 | 3.95 | 9.5 | 10.5 | 2.59 | 1.8 | 0.66 | 7.34 | 0.53 | 1.15 | 0.03
4 | CNC(=O)c1ccc(C)c(-n2c(C)cc(OCc3ccc(F)cc3F)c(Br)c2=O)c1 | 0.5 | 0.06 | 0.28 | 0.6 | 0.15 | 0.27 | 0.59 | 0.14 | 0.62 | 0.73 | 0.7 | 0.4 | 0.62 | 0.4 | 0.44 | 0.56 | 0.1 | 0.38 | 0.59 | -0.01
5 | CC(C)c1c2cc(-c3ccnc(NC4CCC(NC5CCOCC5)CC4)n3)ccc2nn1C (stereo unspecified) | 1.08 | 0.06 | 0.41 | 0.78 | 0.18 | 0.03 | 1.01 | 2.72 | 0.69 | 6.52 | 1.43 | 6.4 | -6.14 | 0.56 | 0.45 | 0.57 | 3.01 | 0.19 | 1.62 | 0.55
6 | Cc1[nH]c(/C=C2\C(=O)Nc3ccc(S(=O)(=O)N(C)c4cccc(Cl)c4)cc32)c(C)c1C(=O)N1CCN(C)CC1 | 0 | 0.59 | 0.42 | 2.96 | 0.14 | -0.1 | 0 | 7.25 | 5.89 | 0.68 | 0.72 | 9.11 |  | 0.18 | 0.55 | -0.03 | -6.47 | 1 | 0.23 | 0.81
7 | CC(C)(C)c1cc(/C=C(\C#N)C(N)=S)cc(C(C)(C)C)c1O [Tyrphostin AG 879] |  | 6.54 | 0.85 | 2.51 | 1 | 0.98 | 2.05 | 1.68 | 2.13 | 1.27 | -0.19 | 12.1 | -5.25 | 1.25 | 1.1 | 1.09 | 1.66 | 1.38 | 2.77 | 0.65
8 | CC1(C)OC(=O)C=C[C@]2(C)[C@H]3CC[C@@]4(C)[C@H](c5ccoc5)OC(=O)[C@H]5O[C@]54[C@]3(C)C(=O)C[C@@H]12 [Obacunone] | 0.46 | -0.19 | 0.48 | 0.2 | 0.14 | 0.72 | 0.54 | -0.27 | 1.66 | 0.27 | -0.08 | -0.17 | 0.73 | 0.17 | 0.18 | 0.33 | -0.35 | 0.3 | 1.76 | 0.44
9 | CC(C)CCN1c2nc(Nc3cc(F)c(O)c(F)c3)ncc2N(C)C(=O)C1C (stereo unspecified) | 3.25 | 1.91 | 0.57 | 7.92 | 3.82 | 2.58 | 3.02 | 3.84 | 4.5 | 1.29 | 1.73 | 7.46 | 8.92 | 1 | 1.42 | 0.53 | 3.47 | 1.8 | 3.6 | 0.37
10 | Cn1cc(C2=C(c3ccc(Cl)cc3Cl)C(=O)NC2=O)c2ccccc21 | 1.02 | 0.82 | 0.78 | 0.98 | 0.26 | 0.6 | 0.67 | 1.64 | 1.13 | 0.96 | 0.28 | 2.36 | 0.19 | 2.17 | 0.49 | 0.84 |  | 1.02 | 2.2 | 0.68
11 | CC1Oc2cc(cnc2N)-c2c(nn(C)c2C#N)CN(C)C(=O)c2ccc(F)cc21 (stereo unspecified) | 1.05 | 0.8 | 0.3 | 6.42 | 0.12 | -0.13 | 0.66 | 0.69 | 2.3 | 0.38 | 0.38 | 2.16 | -1.64 | 0.23 | 0.66 | 0.83 | 10.9 | 0.16 | 0.86 | 0.75
12 | CCCCCCCCCCCCCCCCn1cc[n+](Cc2ccccc2)c1C | -1.15 | -1.83 | -4.41 | -3.77 | 0.11 | -1.25 | -4.07 | -2.5 | -5.2 | -1.35 | -3.77 | 0.19 |  | -2.62 | -1.41 | -3.26 | -4.53 | -0.65 | -1.18 | -0.82
